hcDAF12 agonist = activators of H. contortus DAF-12 nuclear receptor. HEK293 hcDAF-12 lit1-tk-luc reporter, luminescence; 0% DMSO, 100% Δ7-dafachronic acid. AID 652067. 370,000 tested, 1.4% active. activation, % at 6.8 µM;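 active = activation above the mean of all tested compounds plus 3 SD, cut at about 5.5% in these data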;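 also: 100% = response to 3 µM Δ7-dafachronic acid high control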
DAX1 inh-1 = inhibits human nuclear receptor DAX1. AID 504766. HEK293 Gal4-DAX1 luciferase reporter, luminescence. P51843. 340,000 tested, 0.99% active. inhibition, % at 6.75 µM;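 active = inhibition above the mean over all tested compounds plus 3 SD, cut at about 4.2% in these data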;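 also: 0% = DAX1-transfected cells with DMSO and 100% = empty-vector control cells with DMSO; inhibition shows as a rise in luminescence from relieved DAX1 repression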
Target sequence (P51843 207-470 limits assumed): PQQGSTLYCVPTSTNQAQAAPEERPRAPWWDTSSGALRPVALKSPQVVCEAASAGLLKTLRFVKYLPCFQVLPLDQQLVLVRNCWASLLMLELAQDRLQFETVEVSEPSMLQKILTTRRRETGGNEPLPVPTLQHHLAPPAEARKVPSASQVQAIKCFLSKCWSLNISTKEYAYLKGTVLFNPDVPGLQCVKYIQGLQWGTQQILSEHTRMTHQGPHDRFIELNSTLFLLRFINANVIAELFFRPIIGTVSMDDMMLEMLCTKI
hgDAF12 agonist = agonists of H. glycines DAF-12 nuclear receptor | AID 687014 | HEK293 GAL4-hgDAF12 UAS-luciferase reporter, agonist luminescence; normalized to butyrate control | activation, % at 6.8 µM | 370,000 tested, 1.8% active;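 active = activation above a cutoff set at the mean of all screened compounds plus 3 SD, cut at about 10% in these data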;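 also: 0% = DMSO wells and 100% = sodium butyrate wells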
ssDAF-12 act = activators of S. stercoralis DAF-12 nuclear receptor; AID 652126; 370,000 tested, 1% active; HEK293 ssDAF-12/GRIP1 lit1-tk-luc reporter, luminescence; % of 3 µM dafachronic acid response; activation, % at 6.8 µM;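 active = activation above the mean over all tested compounds plus 3 SD, cut at about 0.9% in these data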;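 also: 0% = DMSO-only wells and 100% = 3 µM delta7-dafachronic acid wells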
DAX1 inh-2 = blocks DAX1 repression of SF-1 activated StAR promoter; inhibition, % at 6.8 µM; HEK293T StAR-luciferase reporter, SF-1/DAX-1 repression relief; 370,000 tested, 1.1% active;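 active = inhibition above the mean over all tested compounds plus 3 SD, cut at about 3.6% in these data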;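 also: 0% = DAX-1 cells with DMSO and 100% = cells lacking DAX-1 with DMSO; higher inhibition means more luminescence from relief of DAX-1 repression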
An asterisk follows results filed as active; . = not tested or not shown. Only some compounds are listed: those with a hit (about 4.1% of all), similar ones and a draw of the others.

SMILES	hcDAF12 agonist	DAX1 inh-1	hgDAF12 agonist	ssDAF-12 act	DAX1 inh-2
CCN(CC)C(=O)CC[C@H]1CC[C@]2(CCCN(Cc3ccc(N(C)C)cc3)C2)O1	-1.3	.	-0.3	-0.8	0.2
CC1=NN(C(N)=S)C(=O)C1N=Nc1ccc(S(N)(=O)=O)cc1 (stereo not given)	-1.4	0.5	-2.5	-1.6	-0.8
Cc1cccn2c(=O)c(C(=O)NC3CCCCC3C)c(O)nc12 (stereo not given)	-1.3	1.5	3.0	-1.0	4.0*
COc1ccc(C(=O)O/N=C(\N)c2ccc(Cl)cc2)cc1	-1.5	1.9	5.8	-0.8	0.4
COc1cc(NC2c3ccccc3C(=O)N2c2cc(C)ccn2)cc(OC)c1OC (stereo not given)	-1.7	1.4	-4.0	-1.4	-0.5
CC(=O)c1cccc(OCc2cc(C(=O)N3C[C@H]4CC[C@H]3C4)no2)c1	1.3	1.2	8.2	-0.1	1.6
Cc1ccc(NC(=O)c2cc3ccccc3o2)cc1S(=O)(=O)N(C)C	3.0	3.0	10.9*	0.0	1.4
CC(=O)NNc1nc(-c2ccc(NC(C)=O)cc2)cs1	1.3	-1.0	0.0	-1.3	0.9
COC(=O)c1ccccc1NC(=O)Nc1ccc(C(=O)N2CCCC2)cc1	0.1	-1.9	-3.0	-0.9	-0.6
Cc1cccc(NC(=O)n2ccc3ccc(-c4ccc5cc[nH]c5c4)cc32)c1	-2.1	.	-3.6	-1.5	-1.0
COc1ccc(Cn2cc(CN3CC(N4CCSCC4)CS3(=O)=O)nn2)cc1 (stereo not given)	-0.4	.	-0.5	-1.2	-2.6
CC(=O)Nc1cc2c(cc1Br)-c1ccccc1C2	6.2*	0.9	10.6*	-0.3	2.0
NC(=O)c1ccccc1OCC(=O)Nc1ccc2c(c1)OCCO2	4.7	0.7	8.5	-0.5	4.5*
Oc1[nH]c2ccccc2c1C=NCC1CCCO1 (stereo not given)	6.5*	0.0	4.8	-0.6	-0.4
Cc1nn(-c2ccccc2)c(N)c1N=Nc1ccc(Cl)cc1	2.8	3.1	18.1*	-1.1	2.3
O=C(NC1CCCCC1)C(c1ccccc1F)n1c(=O)c(-c2ccco2)nc2ccccc21 (stereo not given)	-1.0	.	-2.4	-0.7	-0.1
CCN(C(=O)[C@@H](C)[C@@H](O)c1ccc(C(C)=O)cc1)c1ccccc1	-1.0	.	-1.7	0.0	-1.3
CC(=O)N1c2ccccc2C(=O)NCC1C(=O)NC(C)(C)C (stereo not given)	-0.9	.	0.6	-0.8	0.8
CCN(CC)c1ccc(C(=O)OCC(=O)Nc2sccc2C#N)cc1	5.3	0.5	10.7*	-0.1	1.9
CC(=O)N1CCC(=NNC(=O)c2cc3ccccc3cc2O)CC1	0.0	0.6	1.0	-1.6	-0.4
COC(=O)c1sccc1NC(=O)c1csc(C)c1	3.3	-0.4	0.5	1.0*	-1.2
Cc1[nH]n(-c2ccccc2)c(=O)c1C(c1cccc([N+](=O)[O-])c1O)c1c(C)[nH]n(-c2ccccc2)c1=O	0.6	-0.7	-1.7	-0.1	-0.3
O=C(CCc1ccccc1)N[C@H]1C(=O)CCC[C@]12C(=O)N(Cc1ccccc1)c1ccccc12	-0.9	.	-2.5	-1.5	-0.9
COc1cccc(/C=C2\CC3(OC(=O)C4CCCCC4)CCCN2C3)c1 (stereo not given)	-1.0	.	-1.2	-0.8	0.5
Cc1cccc(NC(=S)N2CCN(c3ccccc3)CC2)c1	-2.5	.	-0.8	-1.6	0.0
SMILES	hcDAF12 agonist	DAX1 inh-1	hgDAF12 agonist	ssDAF-12 act	DAX1 inh-2
O=C(c1cc(-c2ccccc2)on1)N1CCN(c2ccccc2)CC1	-1.1	0.8	-0.1	-0.7	0.2
Cc1cc(C(=O)NNC(C)Cc2ccccc2)no1 (stereo not given)	-1.5	4.3*	5.1	-0.6	0.5
CCn1c(SCC(=O)Nc2ccc3c(c2)OCO3)nnc1C1CC1	0.2	4.9*	1.6	-0.5	-0.3
O=C(Cn1nnc2ccccc21)NCc1ccccc1	2.8	3.0	10.8*	-0.7	1.4
C[C@H]1CN(C(=O)OC(C)(C)C)CCN1c1ccc(N2CCS(=O)(=O)CC2)c(C#N)c1	-1.9	.	-1.1	-1.4	-0.4
Cc1ccccc1CN1CCCCC(NC(=O)c2c(F)cccc2F)C1=O (stereo not given)	-4.3	.	-2.2	-1.2	-1.6
COC(=O)c1cccc(NC(=O)c2cc3ccccc3o2)c1	2.9	-0.6	12.1*	0.3	2.2
CN(C)CC(O)COC(c1ccc(Cl)cc1)c1ccc(Cl)cc1 (stereo not given)	0.6	4.3*	1.1	-1.0	-0.3
COc1ccc(S(=O)(=O)N2CCCc3nc(-c4ccc(F)cc4)ccc32)cc1	0.1	.	0.4	-0.8	-0.5
CCCC1CCC2(CC1)CCC2OC(=S)NCCc1ccc(Cl)cc1 (stereo not given)	0.2	.	-2.5	-0.8	.
CCCNC(=O)N1[C@@H](CO)[C@H](c2ccc(C3=CCCC3)cc2)[C@@H]1CN(CC)S(=O)(=O)c1ccccc1[N+](=O)[O-]	-3.4	.	-1.9	-1.7	-0.4
Cc1cc(C(=O)N/N=C/c2cn(C)nc2C)c2ccccc2n1	0.8	-0.6	0.9	-0.3	-0.6
O=C(C(=O)N1CCN(C(=O)c2cccs2)CC1)c1cccc(C(F)(F)F)c1	-0.7	.	-1.6	-1.3	0.6
CC(=O)NC(CCS(C)(=O)=O)C(=O)N1CCc2ccccc21 (stereo not given)	5.6*	0.9	0.2	1.0*	-0.2
Cc1ccc2nc(-c3ccc(F)cc3)c(Cc3ccsc3)n2c1	1.8	.	10.4*	0.5	1.6
Cc1occc1C(=O)Nc1cc(C(C)(C)C)on1	3.6	2.1	12.3*	-0.5	4.2*
COc1ccc(-c2cnn3c4c(c(C)nc23)CCN4C2CCCC2)cc1OC	-0.5	5.9*	0.0	-1.4	0.2
COc1ccccc1N1CCN(/N=C/c2cccc(O)c2)CC1	3.6	0.1	12.0*	-0.2	1.0
O=C(CN1CCN(Cc2ccc3c(c2)OCO3)CC1)Nc1ccc(F)cc1	-2.0	4.8*	2.9	-1.2	0.5
CC1=NN(c2ccccc2)C(=O)/C1=C\c1sccc1C	3.0	1.2	1.6	1.7*	0.4
COc1ccccc1NC(=O)C/C(C)=N/NC(=O)COc1c(Br)cc(Br)cc1OC	-0.5	2.9	0.9	-1.7	4.2*
CCOc1ccccc1NC(=O)c1cc2ccccc2o1	4.5	1.1	7.0	0.9*	0.3
CCOC(=O)[C@]12CCCC=C1N(Cc1ccc(OC)cc1)C(=O)[C@@H]2CC(=O)N1CCSCC1	-1.7	.	2.0	-0.7	-1.3
CCCCCCNC(=O)c1ncn[nH]1	-0.4	5.0*	0.2	-1.1	0.0
O=C(NCc1ccccc1)c1cc(-c2ccco2)on1	0.8	-0.2	2.4	-0.5	0.4
SMILES	hcDAF12 agonist	DAX1 inh-1	hgDAF12 agonist	ssDAF-12 act	DAX1 inh-2
Cc1nn(-c2ccccc2)c(N)c1N=Nc1ccccc1	3.5	1.0	10.0	0.4	1.3
CC1CCN(C(=O)c2cc(-c3ccco3)on2)CC1	3.6	0.3	7.6	0.2	0.8
COC(=O)c1cc2c(c3c4cc(C)ccc4n(S(=O)(=O)c4cccc(C)c4)c13)C(=O)N(Cc1ccccc1OC)C2	0.8	.	0.6	-0.9	-0.5
Cc1ccc(-c2[nH]c3ccccc3c2SCCN)cc1	6.0*	2.5	3.5	1.2*	0.8
Cc1ccnc(NC(c2ccsc2)c2ccc3ccc(C)nc3c2O)c1 (stereo not given)	-0.8	4.9*	-7.5	-1.2	-1.6
C#Cc1cccc(OCC(C)CN2CCC(C(O)(c3ccccc3)c3ccccc3)CC2)c1 (stereo not given)	-2.8	.	1.1	-1.7	0.1

High-throughput results: PubChem BioAssay, The Scripps Research Institute Molecular Screening Center
